# Data as given in PMC4552634, “A New Set of Chemical Starting Points with Plasmodium falciparum Transmission-Blocking Potential for Antimalarial Drug Discovery” (PLoS ONE, 2015).
# Hit rate of the full screen: of about 13,000 compounds, about 3,200 (25%) showed an effect of 50% or more. The list shows a part of the results.
# System: P. falciparum stage V gametocytes
# Parameters: BacTiter-Glo ATP luminescence viability of purified stage V gametocytes in 384-well plates, per cent inhibition versus DMSO
# Settings: 48 h, 5 µM; inhibitor
row,SMILES,% Inhibition
1,Nc1ncc(-c2cn[nH]c2)cc1-c1nc2ccc(F)cc2[nH]1 [TCMDC-133559],26.39%
2,Cc1c(CC(=O)N(C)C2CCN(CCCCCNC(=O)/C=C/c3ccc(Cl)c(Cl)c3)CC2)sc2ccc(Cl)cc12 [TCMDC-139994],-4.891%
3,CCNc1cc(C(=O)N[C@@H](Cc2ccccc2)[C@H](O)CNC(C)(C)Cc2ccccc2)cc(N2CCCC2=O)c1 [TCMDC-134567],5.299%
4,O=C(NC1CC1)c1cnc(N2CCC(OCc3ccccc3)CC2)c(Cl)c1 [TCMDC-134610],14.6%
5,CCc1cc(=O)[nH]c(-n2nc(C)cc2NC(=O)CC(c2ccccc2)c2ccccc2)n1 [TCMDC-124942],38.89%
6,COc1cc(NCCCNC(=O)c2ccc(Cl)c(Cl)c2)nc2ccccc12 [TCMDC-140373],-10.34%
7,CN1CCC(NCCS(=O)(=O)c2cccc(Nc3ccc(-c4cccc(F)c4)cn3)c2)CC1 [TCMDC-134370],8.325%
8,O=C(NCc1ccccc1)OC1CNCCC1c1ccc(C(O)Cc2ccccc2)cc1 (stereo not drawn) [TCMDC-141020],26.78%
9,Cc1[nH]c(C)c(-c2ccc(/C=C/c3ccccn3)cc2)c(=O)c1Cl [TCMDC-135787],58.19%
10,COc1cccc(C(=O)C2CC2CN2CC=C(c3c[nH]c4cccc(Br)c34)CC2)c1 (centres unmarked) [TCMDC-136773],-17.42%
11,CCN(CC)CCCC(C)Nc1c2ccccc2nc2ccc3ccccc3c12 (centres unmarked) [TCMDC-137518],45.6%
12,O=C(Nc1ccc(C(F)(F)F)cc1)c1ccc(NCCCN2CCCCCC2)c([N+](=O)[O-])c1 [TCMDC-125681],11.61%
13,c1ccc2[nH]c(-c3ccc(-c4ccc(CN5CCCCC5)cc4)cc3)nc2c1 [TCMDC-133906],32.64%
14,CC(=O)c1ccc2c(c1)CCN(CCC1CCC(NC(=O)c3cc4ccccc4[nH]3)CC1)CC2 (centres unmarked) [TCMDC-139776],-25.73%
15,O=C(NC1CCC(CN2CCC(c3c[nH]c4ccccc34)CC2)CC1)[C@H]1Cc2ccccc2CN1 (stereo partly drawn) [TCMDC-140311],105%
16,CN1CCN(Cc2ccc(-c3ccc4c(Nc5cc(O)c(F)cc5Cl)ccnc4c3)o2)CC1 [TCMDC-138486],4.683%
17,O=C(Nc1ccc(OC2CCN(Cc3ccc(F)cc3)CC2)c(Cl)c1)c1cccs1 [TCMDC-133746],32.62%
18,Cc1ccc(F)cc1S(=O)(=O)N1CCCCC(c2ccc(C(F)(F)F)cc2)=N1 [TCMDC-134531],-12.63%
19,CC(=NNC(N)=O)C1=C(O)C(c2ccccc2)N(C2CCCCC2)C1=O (centres unmarked) [TCMDC-131672],-9.176%
20,Cc1cccc2[nH]c(-c3ccc(-c4cccc(CNCCCNS(C)(=O)=O)c4)cc3)nc12 [TCMDC-133082],-3.877%
21,CC(C)c1ccc(NC(=O)N2CCc3ccc(OCCN(C(C)C)C(C)C)cc32)c(Br)c1 [TCMDC-140252],63.96%

row,SMILES,% Inhibition
1,COc1ccc2ncc(C#N)c(CCN3CCC(NCc4ccc5c(c4)OCCO5)CC3)c2c1 [TCMDC-135664],6.84%
2,C=CCc1cc(Br)ccc1OCCCOc1c(C)nc(N)nc1N [TCMDC-131366],-2.875%
3,COc1c(C2CCN(CCCCNC(=O)C=Cc3ccccc3C(F)(F)F)CC2)ccc2c1CCCC2 [TCMDC-135279],85.89%
4,Cc1cccc2[nH]c(-c3cccc(-c4ccc(NC(=O)c5ccoc5)cc4)c3)nc12 [TCMDC-136847],83.68%
5,O=C(Nc1ccc(Cl)cc1)Nc1cccc(CCNCc2ccccc2)c1 [TCMDC-141913],74.03%
6,CCCN(CCC)CCCCC(C)Nc1c2ccc(Cl)cc2nc2ccc(OC)cc12 (stereo not drawn) [TCMDC-137515],50.13%
7,N#Cc1cccc(CN2CCCN(c3ccc(NC(=O)c4cccs4)cc3)CC2)c1 [TCMDC-134987],-14.58%
8,Cc1ccoc1C(=O)Nc1cccc(-c2cccc(-c3nc4ccc(C(F)(F)F)cc4[nH]3)c2)c1 [TCMDC-136835],10.66%
9,Cc1cccc2[nH]c(-c3ccc(-c4ccc(CNCC(C)C)cc4)cc3)nc12 [TCMDC-132803],16.22%
10,O=C(/C=C/c1ccc(Cl)c(Cl)c1)NC1CCC(CN2CCC(c3nc4ccc(O)cc4[nH]3)CC2)CC1 (stereo not drawn) [TCMDC-140227],3.463%
11,Nc1cc(-c2ccc3c(N)nccc3c2)ccc1Cl [TCMDC-136895],-23.38%
12,CC1CC(NCCCNc2cc(=O)c3ccccc3[nH]2)c2c1cc(Cl)c(Cl)c2Cl (stereo not drawn) [TCMDC-139480],-50.98%
13,CN(C)c1ccc(C=CC(=O)NC(=O)c2ccccc2O)cc1 [TCMDC-125391],21.33%
14,COc1ccc2nccc([C@@H](O)CN3CCC(NCCOc4ccccc4C#N)CC3)c2c1 [TCMDC-140712],9.495%
15,CCNc1cc(C)nc(Nc2ccc(NC(=O)c3c(F)cccc3Cl)cc2)n1 [TCMDC-124984],3.1%
16,COc1cccc(C(NC(=O)c2ccccc2)c2ccc3cccnc3c2O)c1 (centres unmarked) [TCMDC-125755],75.54%
17,CCCC(=O)Nc1ccc(OCCCN(Cc2ccccc2C(F)(F)F)c2ccc(C#N)c(C(F)(F)F)c2)cc1 [TCMDC-135466],20.73%
18,CC(=O)c1cccc(S(=O)(=O)NCCCNc2nc3cc(C)cc(C)c3cc2C#N)c1 [TCMDC-123734],8.065%
19,c1cc(OCCN2CCCC2)ccc1CNC1CCN(CC2CCCCC2)CC1 [TCMDC-141656],42.11%
20,O=C(Nc1ccc(Cl)cc1)N[C@H]1CCN(Cc2ccc(OCCCN3CCCCC3)cc2)C1 [TCMDC-141787],90.53%
21,CCn1cnc2c(N3CCCS3(=O)=O)cc(C(=O)N[C@@H](Cc3ccccc3)[C@H](O)CNC(C)(C)c3cccc(C(F)(F)F)c3)cc21 [TCMDC-135450],36.58%

row,SMILES,% Inhibition
1,O=C(CN1C(=O)CC1S(=O)(=O)Cc1ccco1)NCCCCCCc1ccc(F)cc1 (stereo not drawn) [TCMDC-139032],21.56%
2,c1ccc(CNCc2cccc(-c3cccc(-c4nc5ccccc5[nH]4)c3)c2)cc1 [TCMDC-132698],-20.89%
3,COc1cc(Cc2cnc(N)nc2N)ccc1Oc1ccc(N)cc1 [TCMDC-138639],-31.17%
4,O=C(/C=C/c1ccc(Cl)c(Cl)c1)NCCCCCN1CCCN(C(=S)Nc2ccc(Cl)cc2)CC1 [TCMDC-135893],2.458%
5,O=C(Nc1ccc(Br)c(Cl)c1)c1cc([N+](=O)[O-])cc2cn[nH]c12 [TCMDC-123693],77.61%
6,Cc1ccc(NC(=O)c2ccc3ncccc3c2)cc1OC1CCN(Cc2ccco2)C1 (centres unmarked) [TCMDC-133985],61.5%
7,CC(=O)Nc1cc(C(=O)Nc2cccc(-c3cccc(-c4nc5ccc(C(F)(F)F)cc5[nH]4)c3)c2)ccc1C [TCMDC-137039],68.75%
8,COc1ccc(C(=O)Nc2ccc(Nc3nc(C)cc(N(C)C)n3)cc2)c(OC)c1 [TCMDC-124727],63.21%
9,Cc1cc2cc(NC(=O)Nc3ccnc4ccccc34)ccc2n1C [TCMDC-139291],-17.26%
10,C[C@@H]1C[C@@H]([C@H](O)CC2CC(=O)NC(=O)C2)C(=O)[C@@H](C)C1 [TCMDC-125838],50.08%
11,O=C(/C=C/c1ccc(Cl)c(Cl)c1)NCCCCCN1CCC(NC(=O)Nc2cccc(Cl)c2F)CC1 [TCMDC-135721],-53.7%
12,Cn1c(=O)c(-c2c(Cl)cccc2Cl)cc2cnc(Nc3ccc(N4CCOCC4)cc3)nc21 [TCMDC-137156],-23.94%
13,O=C(Nc1ccc(Oc2ccccc2)cc1)N[C@H]1CCN(Cc2ccc(OCCCN3CCCCC3)cc2)C1 [TCMDC-141786],96.23%
14,CC(C)(C)c1ccc2nc(-c3ccc(C(=O)NC4CCN(Cc5ccccc5)CC4)s3)[nH]c2c1 [TCMDC-140514],58.98%
15,CC(C)=C(C(=O)OCc1ccccc1)N1C(=O)[C@@H](NC(c2ccccc2)(c2ccccc2)c2ccccc2)[C@H]1[S+]([O-])CC(=O)OC(C)(C)C (some centres unmarked) [TCMDC-139078],-23.33%
16,CC(C)C(=O)NC(NC(=S)Nc1ccc(Br)cc1)C(Cl)(Cl)Cl (stereo not drawn) [TCMDC-124131],29.56%
17,O=C(Nc1ccc(-c2cccc(-c3nc4ccc(F)cc4[nH]3)c2)cc1)c1cnn2cccnc12 [TCMDC-136864],-12.66%
18,CCCNC(=O)C1Cc2c([nH]c3cc(Br)ccc23)C2(CCN(CCc3ccccc3)CC2)N1 (centres unmarked) [TCMDC-141260],-73.32%
19,CC1CCCCN1CCCNC(=O)c1cccc(-c2cc3cc(Cl)c(Cl)cc3[nH]2)c1 (stereo not drawn) [TCMDC-141291],-28.41%
20,O=S(=O)(c1ccc2ccccc2c1)N1CCCN(Cc2ccc(OCCCN3CCCCC3)cc2)CC1 [TCMDC-141721],52.58%
